Results as given in PubChem BioAssay (EPA / NIEHS).
Active and inactive are the calls of the source. How the source made its calls: active means hit-call score of the fitted dose curve at least 0.9, where 1 is the maximum; inactive means score below 0.9.

Columns and labels:
Conditions in all cases: mRNA level, 48 h; actives raise or lower the signal
[1] = read-out: Fatty Acid-Binding Protein 1 (FABP1), FABP1 (gene 2168); experiment: LTEA_HepaRG_FABP1: Life Technologies and Expression Analysis (LTEA) Assay for Fatty Acid-Binding Protein 1 (FABP1) using HepaRG (AID 2283494)
Procedure, shortened: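 HepaRG, 48 h post-plating switched to serum-free induction medium, then dosed 48 h (duplicate, 8 pts, ≤100 uM, 0.5% DMSO). RNA → Fluidigm TaqMan qRT-PCR, FABP1 normed to ACTB/GAPDH/POLR2A. Bidirectional curve fit vs DMSO.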

[2] = read-out: Cytochrome P450 4A22 (Homo sapiens) (UniProt Q5TCH4); experiment: LTEA_HepaRG_CYP4A22: Life Technologies and Expression Analysis (LTEA) Assay for Cytochrome P450 4A22 (CYP4A22) using HepaRG (AID 2283495)
Procedure, shortened: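 HepaRG, 48 h post-plating -> serum-free induction medium; dosed 48 h, duplicate, 8 conc. (100 uM top, half-log), 0.5% DMSO. Readout: CYP4A22 mRNA by qRT-PCR, ACTB/GAPDH/POLR2A normalization; gain/loss fit relative to DMSO.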

[3] = read-out: Cytochrome P450 7A1 (Homo sapiens) (UniProt P22680); experiment: LTEA_HepaRG_CYP7A1: Life Technologies and Expression Analysis (LTEA) Assay for Cytochrome P450 7A1 (CYP7A1) using HepaRG (AID 2283496)
Procedure, shortened: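 Gene expression endpoint in human HepaRG liver cells treated for 48 h with test chemicals (up to 100 uM, 0.5% DMSO). Values come from bidirectional concentration-response fitting versus DMSO.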

[4] = read-out: growth arrest and DNA damage 45 (GADD45G), GADD45G (gene 10912); experiment: LTEA_HepaRG_GADD45G: Life Technologies and Expression Analysis (LTEA) Assay for growth arrest and DNA damage 45 (GADD45G) using HepaRG (AID 2283499)
Procedure, shortened: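 HepaRG, 48 h exposure, top 100 uM, half-log 8-point series, 0.5% DMSO vehicle, duplicates. Readout: GADD45G transcript by qRT-PCR (Fluidigm array), housekeeping-normalised (ACTB/GAPDH/POLR2A). Bidirectional curve fit vs DMSO baseline.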

[5] = read-out: Glutamate-cysteine ligase regulatory (GCLM), GCLM (gene 2730); experiment: LTEA_HepaRG_GCLM: Life Technologies and Expression Analysis (LTEA) Assay for Glutamate-cysteine ligase regulatory (GCLM) using HepaRG (AID 2283500)
Procedure, shortened: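 Differentiated human HepaRG cells exposed 48 h in serum-free induction medium to 8-point half-log concentrations (top 100 uM, 0.5% DMSO), in duplicate. GCLM mRNA quantified by qRT-PCR, normalized to ACTB, GAPDH, POLR2A; bidirectional fitting versus DMSO.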

[6] = read-out: Glutathione S-transferase M3 (GSTM3), GSTM3 (gene 2947); experiment: LTEA_HepaRG_GSTM3: Life Technologies and Expression Analysis (LTEA) Assay for Glutathione S-transferase M3 (GSTM3) using HepaRG (AID 2283501)
Procedure, shortened: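 qRT-PCR read-out of GSTM3 transcript, normalized to three housekeeping genes, from human HepaRG cells after 48 h chemical exposure. Eight-point half-log series, top 100 uM, 0.5% DMSO vehicle; gain or loss fitted relative to DMSO baseline.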

[7] = read-out: Heat shock 70 kDa protein 1 (HSPA1A), gene 3303; experiment: LTEA_HepaRG_HSPA1A: Life Technologies and Expression Analysis (LTEA) Assay for Heat shock 70 kDa protein 1 (HSPA1A) using HepaRG (AID 2283502)
Procedure, shortened: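 Differentiated human HepaRG cells in serum-free induction medium were exposed in duplicate for 48 h to eight concentrations (top 100 uM, half-log steps, 0.5% DMSO). HSPA1A mRNA was quantified by qRT-PCR, normalized to ACTB, GAPDH and POLR2A, and fitted bidirectionally against DMSO.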

[8] = read-out: Hypoxia-inducible factor 1-alpha (Homo sapiens) (UniProt Q16665); experiment: LTEA_HepaRG_HIF1A: Life Technologies and Expression Analysis (LTEA) Assay for Hypoxia-inducible factor 1 (HIF1A) Trancription factor using HepaRG (AID 2283503);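 further: HIF1A transcript by TaqMan qRT-PCR normalized to ACTB GAPDH and POLR2A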
Procedure, shortened: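 HepaRG, 48 h exposure, 8-pt half-log series from 100 uM, 0.5% DMSO vehicle, duplicates. Readout: HIF1A transcript by qRT-PCR (Fluidigm array), housekeeping-normalised. Bidirectional curve fit vs DMSO baseline.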

[9] = read-out: Glutamate-cysteine ligase catalytic (GCLC), GCLC (gene 2729); experiment: LTEA_HepaRG_GCLC: Life Technologies and Expression Analysis (LTEA) Assay for Glutamate-cysteine ligase catalytic (GCLC) using HepaRG (AID 2283498)
Procedure, shortened: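 Read-out is GCLC transcript level by Fluidigm-based TaqMan qRT-PCR, normalized to three housekeeping genes and fitted in both directions relative to 0.5% DMSO. Human HepaRG cells received chemicals for 48 h, up to 100 uM.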

[10] = read-out: Glutathione S-Transferase (GSTA2), GSTA2 (gene 2939); experiment: LTEA_HepaRG_GSTA2: Life Technologies and Expression Analysis (LTEA) Assay for Glutathione S-Transferase (GSTA2) using HepaRG (AID 2283497)
Procedure, shortened: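 HepaRG, 48 h dosing, 8-pt half-log CRC from 100 uM, 0.5% DMSO vehicle, n=2; RNA → Fluidigm TaqMan qRT-PCR; GSTA2 vs ACTB/GAPDH/POLR2A; gain/loss fit vs DMSO.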

Hypoxia-inducible factor 1-alpha (Homo sapiens), sequence (Q16665 whole entry, looked up): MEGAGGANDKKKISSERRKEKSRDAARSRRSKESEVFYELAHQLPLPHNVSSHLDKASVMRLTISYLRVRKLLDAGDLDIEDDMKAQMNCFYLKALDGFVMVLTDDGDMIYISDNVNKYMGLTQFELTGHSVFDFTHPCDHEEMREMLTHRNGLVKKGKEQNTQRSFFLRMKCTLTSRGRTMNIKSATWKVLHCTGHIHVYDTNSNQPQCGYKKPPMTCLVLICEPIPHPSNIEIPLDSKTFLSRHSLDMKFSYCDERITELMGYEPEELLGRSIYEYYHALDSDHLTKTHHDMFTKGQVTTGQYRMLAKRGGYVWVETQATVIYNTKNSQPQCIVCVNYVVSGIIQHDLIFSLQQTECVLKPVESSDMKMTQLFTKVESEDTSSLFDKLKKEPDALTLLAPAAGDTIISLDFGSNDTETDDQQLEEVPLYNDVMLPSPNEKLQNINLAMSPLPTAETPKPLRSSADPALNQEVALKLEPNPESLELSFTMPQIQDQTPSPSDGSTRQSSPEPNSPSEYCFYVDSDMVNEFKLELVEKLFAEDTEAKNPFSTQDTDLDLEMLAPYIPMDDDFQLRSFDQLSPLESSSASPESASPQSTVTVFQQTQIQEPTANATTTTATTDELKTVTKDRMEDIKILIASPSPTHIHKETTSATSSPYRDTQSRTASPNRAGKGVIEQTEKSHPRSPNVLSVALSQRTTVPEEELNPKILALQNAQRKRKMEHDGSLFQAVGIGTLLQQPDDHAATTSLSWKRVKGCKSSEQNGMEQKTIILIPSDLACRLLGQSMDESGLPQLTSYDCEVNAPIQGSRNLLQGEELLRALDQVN

CC(Cc1ccc(OCC(=O)O)cc1)NCC(O)c1csc(C(F)(F)F)n1 (stereo not given)
outcome [1]: inactive
outcome [2]: inactive
outcome [3]: inactive
outcome [4]: inactive
outcome [5]: inactive
outcome [6]: inactive
outcome [7]: inactive
outcome [8]: inactive

CCC(C)(C)c1ccc(O)cc1
outcome [1]: inactive
outcome [2]: inactive
outcome [3]: inactive
outcome [4]: inactive
outcome [5]: inactive
outcome [6]: inactive
outcome [7]: inactive
outcome [8]: inactive

c1cc2c3c(cccc3c1)CC2
outcome [1]: inactive
outcome [2]: inactive
outcome [3]: inactive
outcome [9]: inactive
outcome [4]: inactive
outcome [5]: inactive
outcome [6]: inactive
outcome [7]: inactive
outcome [8]: inactive

O=P1(N(CCCl)CCCl)NCCCO1 (stereo not given)
outcome [1]: inactive
outcome [2]: inactive
outcome [3]: inactive
outcome [4]: inactive
outcome [5]: inactive
outcome [6]: inactive
outcome [7]: inactive

CCC1(c2ccccc2)C(=O)N=C(O)NC1=O (stereo not given)
outcome [1]: inactive
outcome [2]: inactive
outcome [3]: inactive
outcome [4]: inactive
outcome [5]: inactive
outcome [6]: inactive
outcome [7]: inactive
outcome [8]: inactive

O=P(Oc1ccccc1)(Oc1ccccc1)Oc1ccccc1
outcome [1]: inactive
outcome [2]: inactive
outcome [3]: inactive
AC50 [4]: 50 µM (active)
AC50 [5]: 50 µM (active)
outcome [6]: inactive
outcome [7]: inactive

COCCOCCO
outcome [1]: inactive
outcome [2]: inactive
outcome [3]: inactive
outcome [10]: inactive
outcome [4]: inactive
outcome [5]: inactive
outcome [6]: inactive
outcome [7]: inactive
outcome [8]: inactive

CCCN(CCC)c1c([N+](=O)[O-])cc(C(C)C)cc1[N+](=O)[O-]
AC50 [1]: 9.92 µM (active)
outcome [2]: inactive
AC50 [3]: 50 µM (active)
outcome [4]: inactive
AC50 [5]: 9.92 µM (active)
AC50 [6]: 3.04 µM (active)
AC50 [7]: 16.7 µM (active)
outcome [8]: inactive

OCC1CO1 (stereo not given)
outcome [1]: inactive
outcome [2]: inactive
outcome [3]: inactive
outcome [4]: inactive
outcome [5]: inactive
outcome [6]: inactive
outcome [7]: inactive
outcome [8]: inactive

Nc1ccc(Cl)cc1
outcome [1]: inactive
outcome [2]: inactive
outcome [3]: inactive
outcome [4]: inactive
outcome [5]: inactive
outcome [6]: inactive
outcome [7]: inactive
outcome [8]: inactive

[N-]=[N+]=[N-]
AC50 [1]: 77.6 µM (active)
AC50 [2]: 50 µM (active)
outcome [3]: inactive
AC50 [4]: 78.1 µM (active)
AC50 [5]: 95 µM (active)
outcome [6]: inactive
outcome [7]: inactive
outcome [8]: inactive

CCOc1ccc(C(C)(C)COCc2cccc(Oc3ccccc3)c2)cc1
outcome [1]: inactive
outcome [2]: inactive
AC50 [3]: 26.8 µM (active)
outcome [4]: inactive
outcome [5]: inactive
outcome [6]: inactive
outcome [7]: inactive
outcome [8]: inactive

Nc1cc2c3c(c1)C(c1ccccc1)=N[C@@H](NC(=O)c1cccnc1)C(=O)N3CC2
AC50 [1]: 50 µM (active)
AC50 [2]: 10.9 µM (active)
outcome [3]: inactive
outcome [4]: inactive
outcome [5]: inactive
outcome [6]: inactive
outcome [7]: inactive
outcome [8]: inactive

c1ccc2c(c1)Nc1ccccc1S2
AC50 [1]: 50 µM (active)
outcome [2]: inactive
AC50 [3]: 20.2 µM (active)
outcome [9]: inactive
outcome [4]: inactive
outcome [5]: inactive
outcome [6]: inactive
outcome [7]: inactive
outcome [8]: inactive

ClC(Cl)c1ccccc1
outcome [1]: inactive
outcome [2]: inactive
outcome [3]: inactive
outcome [4]: inactive
outcome [5]: inactive
outcome [6]: inactive
outcome [7]: inactive
outcome [8]: inactive

ClC(Cl)(Cl)c1ccccc1
outcome [1]: inactive
outcome [2]: inactive
outcome [3]: inactive
outcome [10]: inactive
outcome [4]: inactive
outcome [5]: inactive
outcome [6]: inactive
outcome [7]: inactive
outcome [8]: inactive

Cc1ccc([N+](=O)[O-])cc1C
outcome [1]: inactive
outcome [2]: inactive
outcome [3]: inactive
outcome [4]: inactive
outcome [5]: inactive
outcome [6]: inactive
outcome [7]: inactive
outcome [8]: inactive

O=C(O)C1C(C(=O)O)C2(Cl)C(Cl)=C(Cl)C1(Cl)C2(Cl)Cl (stereo not given)
outcome [1]: inactive
outcome [2]: inactive
outcome [3]: inactive
outcome [10]: inactive
outcome [4]: inactive
outcome [5]: inactive
outcome [6]: inactive
outcome [7]: inactive

c1ccc(OP(Oc2ccccc2)Oc2ccccc2)cc1
outcome [1]: inactive
outcome [2]: inactive
outcome [3]: inactive
outcome [4]: inactive
outcome [5]: inactive
outcome [6]: inactive
outcome [7]: inactive
outcome [8]: inactive

CCN(CC)c1ccccc1
outcome [1]: inactive
outcome [2]: inactive
outcome [3]: inactive
outcome [4]: inactive
outcome [5]: inactive
outcome [6]: inactive
outcome [7]: inactive
outcome [8]: inactive

CCCCCCCc1ccc(O)cc1
outcome [1]: inactive
outcome [2]: inactive
outcome [3]: inactive
outcome [4]: inactive
outcome [5]: inactive
outcome [6]: inactive
outcome [7]: inactive
outcome [8]: inactive
